Spn PMK inh = S. pneumoniae PMK inhibition; purified PMK, PK/LDH-coupled NADH absorbance 340 nm; inhibition, % at 10 µM; 65,000 tested, 0.49% active;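 active = top-ranked compounds by inhibition in the single 10 µM screen, taking a fixed number of the strongest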;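 note: 0% = full reaction with DMSO carrier and 100% = background rate without enzyme reaction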
NADH coupling = inhibition of NAD/NADH coupling enzymes, library profiling | coupled PK/LDH NADH assays, four targets | IC50, µM (doses to about 10 µM), for the others: at the highest dose inhibition | 65,000 tested, 0.02% active | AID 774;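 active = single-dose screening hits from any of four coupled enzyme assays that gave an IC50 when retested across doses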;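 note: the DPM-DC format reads NADH fluorescence rather than 340 nm absorbance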
Spn DPM-DC inh = blocks S. pneumoniae diphosphomevalonate decarboxylase; 65,000 tested, 0.49% active; calls only at 10 µM; purified DPM-DC, PK/LDH coupled NADH fluorescence; AID 556;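 active = the 320 compounds with the highest percent inhibition in the single-dose primary screen, excluding strongly autofluorescent ones, cut at about 32% in these data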;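 note: kinetic rate of NADH fluorescence loss reporting ADP formed by the decarboxylase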
Spn MK inh = blocks S. pneumoniae mevalonate kinase; inhibition, % at 10 µM; 65,000 tested, 0.48% active; purified MK, PK/LDH-coupled NADH absorbance 340 nm;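 active = ranked among the strongest by inhibition in the single 10 µM screen, a fixed top-ranked set picked for dose follow-up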
Abs 340nm = compound absorbs light at 340 nm | compound absorbance at 340 nm, fold over control | fold change at 10 µM | 65,000 tested, under 10 active | AID 708;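 active = at 10 µM dose, initial 340 nm absorbance at least 2 fold that of control wells; inactive = change under 2 fold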;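 note: initial absorbance extrapolated from kinetic A340 decline of NADH oxidation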
Fluor 339 460 = intrinsic fluorescence of library compounds, ex339/em460 – biochemical, MLSMR library, data from DPM-DC assay, artefact control, profiling panel; compound autofluorescence, ex339/em460 nm, NADH buffer; active compounds read high; 1 = no-compound wells, NADH background; fluorescence fold increase at 10 µM; 65,000 tested, 5.5% active; AID 709;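 active = at 10 µM, mean starting fluorescence two-fold or more over control wells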;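 note: signal is the first read of a kinetic run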
* = called active by the depositor; [ ] = remark or other dose. Only some compounds are listed: those with a hit (about 6.5% of all), similar ones and a draw of the others.

CCOc1ccccc1NC(=O)CCC(=O)Nc1ccc2nc(N3CCN(C)CC3)cc(C)c2c1 was read as Spn PMK inh 14.0, NADH coupling 6.0%, Spn DPM-DC inh inactive, Spn MK inh 0.0, Abs 340nm 1.07 and Fluor 339 460 3.8*.
`CN(C)S(=O)(=O)c1ccc2c(c1)C(CC(=O)O)NC2=O` (stereo not drawn) gave Spn PMK inh 9.0, NADH coupling 9.0%, Spn DPM-DC inh inactive, Spn MK inh 17.0, Abs 340nm 1.02 and Fluor 339 460 1.12.
Cc1ccc(C)c(-c2nc3cc(N)ccc3o2)c1 was read as Spn PMK inh 0.0, NADH coupling 3.0%, Spn DPM-DC inh active[fluoresces], Spn MK inh 4.0, Abs 340nm 1.01 and Fluor 339 460 2.34*.
COc1ccc(-c2ccc(-c3noc(-c4ccccc4C)n3)c(OC)n2)cc1 was read as Spn PMK inh 3.0, NADH coupling 2.0%, Spn MK inh 0.0, Abs 340nm 1.18 and Fluor 339 460 3.84*.
`CC(=O)Nc1cc2c(cc1C(C)=O)OCCO2` gave Spn PMK inh 5.0, NADH coupling 3.0%, Spn MK inh 0.0, Abs 340nm 1.07 and Fluor 339 460 3.59*.
`COC(=O)CSc1nc(C)c(C(C)=O)cc1C#N` gave Spn PMK inh 1.0, NADH coupling 3.0%, Spn DPM-DC inh inactive, Spn MK inh 7.0, Abs 340nm 0.98 and Fluor 339 460 1.06.
`CC(=O)NC1C(=O)Nc2c1cccc2C(F)(F)F` (stereo not drawn) gave Spn PMK inh 0.0, NADH coupling 1.0%, Spn DPM-DC inh inactive, Spn MK inh 4.0, Abs 340nm 1.01 and Fluor 339 460 1.34.
`CCC(=O)Nc1cc2c(cc1C(C)=O)OCCO2` gave Spn PMK inh 0.0, NADH coupling 8.0%, Spn DPM-DC inh inactive, Spn MK inh 16.0, Abs 340nm 1.06 and Fluor 339 460 1.54.
For CCOC(=O)c1[nH]c2ccc(F)cc2c1NC(=O)C(C)N1CCc2cc(OC)c(OC)cc2C1 (stereo not drawn) the results were Spn PMK inh 12.0, NADH coupling 7.0%, Spn DPM-DC inh inactive, Spn MK inh 11.0, Abs 340nm 1 and Fluor 339 460 1.45.
Screening Nc1cccc2c1C(=O)N(c1ccccc1)C2=O returned Spn PMK inh 9.0, NADH coupling 2.0%, Spn DPM-DC inh active[fluoresces], Spn MK inh 0.0, Abs 340nm 1 and Fluor 339 460 2.28*.
Screening CCOC(=O)c1oc2nc(C(C)C)c3c(c2c1N)CC(C)(C)OC3 returned Spn PMK inh 11.0, NADH coupling 8.0%, Spn MK inh 4.0, Abs 340nm 1.06 and Fluor 339 460 3.79*.
For O=C(Nc1cccnc1)c1coc(=O)c2ccccc12 the results were Spn PMK inh 11.0, NADH coupling 10.0%, Spn DPM-DC inh inactive, Spn MK inh 5.0, Abs 340nm 1.01 and Fluor 339 460 1.5.
`CC1CN(C(=O)c2cc3c(s2)CCC3)CC(C)O1` (stereo not drawn) gave Spn PMK inh 7.0, NADH coupling 3.0%, Spn DPM-DC inh inactive, Spn MK inh 1.0, Abs 340nm 1 and Fluor 339 460 1.12.
`Cc1ccnc2ccc(-c3nc4ccccc4o3)cc12` gave Spn PMK inh 11.0, NADH coupling 6.0%, Spn MK inh 0.0, Abs 340nm 1.04 and Fluor 339 460 5.01*.
CCOC(=O)c1sc(C)c2c1NC1(CCCCC1)NC2=O was read as Spn PMK inh 12.0, NADH coupling 13.0%, Spn MK inh 14.0, Abs 340nm 1.05 and Fluor 339 460 3.86*.
For O=C1CSc2ccc(C(=O)N3CCN(c4ccccn4)CC3)cc2N1 the results were Spn PMK inh 10.0, NADH coupling 4.0%, Spn DPM-DC inh inactive, Spn MK inh 2.0, Abs 340nm 1.01 and Fluor 339 460 1.14.
For CCCNC(=O)NC(C(=O)OC)C12CC3CC(CC(C3)C1)C2 (stereo not drawn) the results were Spn PMK inh 17.0, NADH coupling 5.0%, Spn DPM-DC inh inactive, Spn MK inh 0.0, Abs 340nm 0.98 and Fluor 339 460 1.03.
